The panel holds about 79,000 compounds, 15% with a hit somewhere; the sample as a whole holds those more often. A number with no mark means an inactive call. Activity calls are given as the source filed them. No stated cut-off is given here; in the data, active means growth inhibition above about 70%; inactive means the rest.
Experiments:
[1] = NCI Yeast Anticancer Drug Screen. Data for the rad50 strain (AID 155);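 further: 0% = growth of vehicle-only cultures of the same strain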; details: S. cerevisiae rad50 strain growth inhibition, stronger effect = higher value
How it was run: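 Growth of the mutant yeast was measured after compound exposure and referenced to vehicle-treated cultures.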

[2] = NCI Yeast Anticancer Drug Screen. Data for the mec2-1 strain (AID 157); details: S. cerevisiae mec2-1 strain, stronger effect = higher value
How it was run: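 Mutant yeast (mec2-1) grown with compound; growth inhibition relative to vehicle control reported.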

[3] = NCI Yeast Anticancer Drug Screen. Data for the sgs1 mgt1 strain (AID 161);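 further: 0% = growth of cultures given vehicle only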; details: S. cerevisiae sgs1 mgt1 strain, stronger effect = higher value
How it was run: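 Yeast cells carrying a defined DNA-repair defect were exposed to test compounds. Growth inhibition was measured relative to vehicle-treated controls.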

[4] = NCI Yeast Anticancer Drug Screen. Data for the cln2 rad14 strain (AID 165);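 further: 0% = growth equal to vehicle treated cultures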; details: S. cerevisiae cln2 rad14 strain, stronger effect = higher value
How it was run: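 Readout is yeast growth inhibition versus vehicle-treated controls, using a strain with cln2 and rad14 alterations exposed to compound.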

[5] = NCI Yeast Anticancer Drug Screen. Data for the bub3 strain (AID 167); details: S. cerevisiae bub3 mutant strain, stronger effect = higher value
How it was run: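 Whole-cell yeast assay. The mutant strain was incubated with compounds, and growth inhibition was determined by comparison with vehicle-treated cells.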

[6] = NCI Yeast Anticancer Drug Screen. Data for the mlh1 rad18 strain (AID 175); details: S. cerevisiae mlh1 rad18 strain growth inhibition, stronger effect = higher value
How it was run: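 Genetically defined yeast (DNA repair-deficient) exposed to compounds; growth inhibition determined relative to vehicle.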

[7] = at 5.0 µM (retest, dose inferred, filed as 0.5)
[8] = at 50.0 µM (retest, dose inferred, filed as 5.0)

SMILES | growth inhibition [1, 7] | growth inhibition [1, 8] | growth inhibition ([1]; at 50.0 µM) | growth inhibition [2, 7] | growth inhibition [2, 8] | growth inhibition ([2]; at 50.0 µM) | growth inhibition [3, 7] | growth inhibition [3, 8] | growth inhibition ([3]; at 50.0 µM) | growth inhibition [4, 7] | growth inhibition [4, 8] | growth inhibition ([4]; at 50.0 µM) | growth inhibition [5, 7] | growth inhibition [5, 8] | growth inhibition ([5]; at 50.0 µM) | growth inhibition [6, 7] | growth inhibition [6, 8] | growth inhibition ([6]; at 50.0 µM)
C=NCC#N | 8% | 8% | -12.9% | -1% | 2% | -1.3% | 4% | 8% | 25% | 11% | 6% | 67.3% | 4% | -2% | 5.25% | – | – | –
C[SH+]c1ccccc1N=Cc1ccccn1.C[SH+]c1ccccc1N=Cc1ccccn1.[Ni+2].[O-][Cl+3]([O-])([O-])[O-] | -3% | 11% | 99% (active) | -5% | 5% | 97.2% (active) | -1% | 12% | 99.5% (active) | 3% | 7% | 58.2% | -4% | 2% | 98.8% (active) | 1% | 16% | 98% (active)
N#C[S-].[Ce+3].c1cnc2c(c1)ccc1cccnc12.c1cnc2c(c1)ccc1cccnc12.c1cnc2c(c1)ccc1cccnc12 | 96% (active) | 99% (active) | 92% (active) | 99% (active) | 100% (active) | 94.8% (active) | 100% (active) | 100% (active) | 91% (active) | 94% (active) | 98% (active) | 93.5% (active) | 99% (active) | 99% (active) | 93% (active) | – | – | –
COC12C(COC(N)=O)C3=C(C(=O)C(C)=C(N)C3=O)N1CC1C2N1C (stereo unspecified) | 10% | 74% (active) | 43.6% | 16% | 84% (active) | 44.6% | 16% | 77% (active) | 55.7% | 1% | 77% (active) | 38.4% | 5% | 55% | 31% | 34% | 92% (active) | 75.8% (active)
C/C(=N\NC(N)=O)C(CN1CCCCC1)C(c1ccccc1)c1c(O)c2ccccc2oc1=O (stereo unspecified) | 14% | 14% | 82.7% (active) | 15% | 15% | 83% (active) | 6% | 6% | 87.6% (active) | 0% | 0% | 72.8% (active) | 17% | 17% | 79% (active) | 17% | 17% | 81.5% (active)
CC(=O)NC1=C(N(CCCl)CCCl)C(=O)c2ccccc2C1=O | 20% | 98% (active) | 99% (active) | 12% | 98% (active) | 98.2% (active) | 18% | 99% (active) | 98.2% (active) | -4% | 96% (active) | 96.2% (active) | 23% | 97% (active) | 99% (active) | – | – | –
COc1ccc([As](O[As](c2ccc(OC)cc2)c2ccc(OC)cc2)c2ccc(OC)cc2)cc1 | 99% (active) | 99% (active) | 99.2% (active) | 100% (active) | 100% (active) | 99.6% (active) | 100% (active) | 100% (active) | 99.5% (active) | 99% (active) | 99% (active) | 99.4% (active) | 99% (active) | 99% (active) | 99.4% (active) | 99% (active) | 99% (active) | 99.5% (active)
CC1c2c(n(C)c3ccccc23)C2CCC3(CO3)C1N2Cc1ccccc1 (stereo unspecified) | 25% | 97% (active) | 90.5% (active) | 22% | 99% (active) | 92% (active) | 42% | 99% (active) | 93.3% (active) | 24% | 98% (active) | 90% (active) | 26% | 99% (active) | 92.5% (active) | 35% | 98% (active) | 92.2% (active)
S=P(Nc1ccc(Cl)cc1)(Nc1ccc(Cl)cc1)c1ccccc1 | 45% | 90% (active) | 97.8% (active) | 20% | 33% | 99.2% (active) | 18% | 65% | 97.1% (active) | 37% | 89% (active) | 95.6% (active) | 38% | 86% (active) | 99.1% (active) | 53% | 95% (active) | 99% (active)
COc1ccc([As]=[As]c2ccc(OC)cc2)cc1 (stereo unspecified) | -23% | 97% (active) | 99.3% (active) | 5% | 97% (active) | 99.3% (active) | -18% | 99% (active) | 99.2% (active) | -25% | 94% (active) | 99.2% (active) | -12% | 98% (active) | 99.2% (active) | -9% | 99% (active) | 99.1% (active)

— PubChem BioAssay (NCI)
